CHX counter = counter-screen hit for Shiga toxin inhibitors, cycloheximide | actives 12% (n = 300,000) | cell reporter, cycloheximide protein synthesis inhibition counterscreen | max response, %; in the data active = max response mostly above about 13%, no sharp cut-off; inactive = mostly below about 14%; also: read at 38.3 µM for the half of the compounds with a filed dose
Pf growth 48h = P. falciparum growth inhibition at 48 hours (one generation); actives 5.9% (n = 310,000); Potency, µM (top dose mostly 28.7 µM), hits mostly inhibitors; P. falciparum luciferase growth in erythrocytes, 48 h
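Parasite viability was followed by luminescence of a genomically integrated firefly luciferase. Cultures held 0.1% parasitemia at 2% hematocrit (final), incubated under 5% CO2 at 37 C.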
Pf growth 96h = inhibits malaria parasite growth, 96 h; P. falciparum luciferase reporter growth, 96 h; Potency, µM (titrated, usually from 28.7 µM), actives largely listed as inhibitors; actives 6.9% (n = 320,000)
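P. falciparum expressing integrated firefly luciferase, in erythrocytes at 2% hematocrit, 0.05% parasitemia, incubated with compounds 96 h at 37 C, 5% CO2. Growth inhibition read as loss of luminescence; two-generation exposure targets delayed-death apicoplast inhibitors.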
Marburg entry inh = Marburg virus entry inhibition; Potency, µM (top dose mostly 37.8 µM), most hits filed as inhibitors; Marburg virus pseudotyped entry inhibition, cell reporter; actives 1.8% (n = 300,000); AID 540276; calls by dose curve; tested in HEK293 cells
Shiga inhibitor = blocks Shiga toxin action in Vero cells; AID 2315; inhibition, % at 38.7 µM; actives 9.2% (n = 290,000); Vero cells, Shiga toxin protein synthesis inhibition reporter; in the data active = inhibition mostly above about 28%, no sharp cut-off; inactive = mostly below about 43%
Lassa entry inh = Lassa virus entry inhibition. Potency, µM (series often up to 37.9 µM), usual class: inhibitors. AID 540256. Lassa virus pseudotype entry inhibition, cell reporter. actives 1.2% (n = 300,000); calls by dose curve; tested in HEK293 cells; also: nearly all actives have a fitted effect of over 50% in size
A number is an active result. Most compounds without a hit are left out; they make up all but 19% or so of the library. Unless noted, calls follow the shape of the dose curve; as a rule, active = well fitted inhibition curve with a large enough effect; inconclusive = small, poorly fitted or top-dose-only effect, or another doubt; inactive = no such curve, though single readings can be large or run the other way.

O=C(CNC(=O)c1ccccc1Cl)N/N=C/c1ccc2c(c1)OCO2 was read as CHX counter inactive, Pf growth 48h inactive, Pf growth 96h inactive, Marburg entry inh inconclusive, Shiga inhibitor inactive and Lassa entry inh inactive.
C=CCNC(=S)NNC(=O)c1ccc2c(c1)OCO2 was read as CHX counter inactive, Pf growth 48h inactive, Pf growth 96h inactive, Marburg entry inh inactive, Shiga inhibitor inactive and Lassa entry inh inactive.
For COc1ccccc1Cn1c(SCC#N)nc2cc(C(=O)N3CCC4(CC3)OCCO4)ccc2c1=O the results were CHX counter inactive, Pf growth 48h inconclusive, Pf growth 96h 9.28µM, Marburg entry inh inactive, Shiga inhibitor inactive and Lassa entry inh inactive.
For Cc1onc(-c2c(F)cccc2Cl)c1C(=O)N[C@@H]1C(=O)N2C(C(=O)O)C(C)(C)S[C@H]12 (stereo not given in full) the results were Pf growth 48h inconclusive and Pf growth 96h inactive.
O=C(NCCCN1CCOCC1)C(Sc1ccccc1)c1ccccc1 (stereo not given) was read as CHX counter inactive, Pf growth 48h inactive, Pf growth 96h 7.4µM, Marburg entry inh inactive, Shiga inhibitor inactive and Lassa entry inh inactive.
`Cc1ccc(/C=C(\C#N)C(=O)NCc2ccco2)o1` gave CHX counter 42.7, Pf growth 48h inactive, Pf growth 96h inactive and Shiga inhibitor 65.6.
Screening COC(=O)c1nc2ccc(C)cn2c1F returned CHX counter 19.5, Pf growth 96h inactive and Shiga inhibitor inactive.
`CC1Cc2cc(-c3csc(NC(=O)Cc4ccccc4)n3)ccc2N1S(C)(=O)=O` (stereo not given) gave CHX counter inactive, Pf growth 96h inconclusive, Marburg entry inh 10µM, Shiga inhibitor inactive and Lassa entry inh inconclusive.
For COc1cccc(NC(=O)C2CCCN(S(=O)(=O)c3c(C)[nH]c(=O)[nH]c3=O)C2)c1 (stereo not given) the results were Marburg entry inh inactive and Lassa entry inh inactive.
O=C(O)C1CCN(S(=O)(=O)c2ccc(N3CCOCC3)c([N+](=O)[O-])c2)CC1 was read as CHX counter inactive, Pf growth 48h inactive, Pf growth 96h inactive, Marburg entry inh inactive, Shiga inhibitor inactive and Lassa entry inh inactive.
`Cc1ccc(CC(=O)NC2CCN(Cc3ccccc3)CC2)cc1` gave CHX counter inactive, Pf growth 48h inactive, Pf growth 96h inactive, Marburg entry inh inactive, Shiga inhibitor inactive and Lassa entry inh inactive.
`CC(=O)c1c(C)[nH]c(C(=O)Nc2ccc(C)c(S(=O)(=O)N(C)C)c2)c1C` gave CHX counter inactive, Pf growth 48h inactive, Pf growth 96h inactive, Marburg entry inh inconclusive, Shiga inhibitor inactive and Lassa entry inh inactive.
Nc1nc(N)c(S(=O)(=O)c2ccccc2)c(Nc2ccc(Br)cc2)n1 was read as Marburg entry inh inactive and Lassa entry inh inactive.
`CCOc1ccc(-c2nnc(-c3ccccc3)n2-c2ccccc2)cc1` gave CHX counter 42, Pf growth 48h inactive, Pf growth 96h inconclusive, Marburg entry inh inactive, Shiga inhibitor inactive and Lassa entry inh inactive.
O=[N+]([O-])c1cc(-c2n[nH]c(-c3ccccc3)n2)cc([N+](=O)[O-])c1 was read as CHX counter inactive, Pf growth 48h inactive, Pf growth 96h inactive, Marburg entry inh inconclusive, Shiga inhibitor inactive and Lassa entry inh inactive.
`Cc1cccc(OCC(=O)NNC(=O)c2cc3ccccc3oc2=O)c1` gave CHX counter inactive, Pf growth 48h inactive, Marburg entry inh inactive, Shiga inhibitor inactive and Lassa entry inh inactive.
Screening COc1ccc(C2=[N+]([O-])C(C)(C)C(c3ccccc3)=N2)cc1 returned CHX counter inactive, Pf growth 48h inactive, Pf growth 96h inconclusive, Marburg entry inh inactive, Shiga inhibitor inactive and Lassa entry inh inactive.
`C/C(=N\NC(=O)c1cccc(F)c1)c1ccc(NC(=O)Cc2ccccc2)cc1` gave CHX counter 41.6, Pf growth 48h inactive, Pf growth 96h inactive and Shiga inhibitor 48.5.
For COc1ccccc1N1CCN(/N=C\c2sccc2C)CC1 the results were CHX counter inactive, Pf growth 48h inactive, Pf growth 96h inconclusive, Marburg entry inh inactive, Shiga inhibitor 99 and Lassa entry inh inactive.
Cc1ccc(CNC(=O)c2cc3c(=O)n4cccc(C)c4nc3n(CC3CCCO3)c2=N)cc1 (stereo not given) was read as CHX counter inactive, Pf growth 48h inconclusive, Pf growth 96h 8.3µM, Marburg entry inh inactive and Shiga inhibitor inactive.
CC(C)C[C@H](NC(=O)OC(C)(C)C)C(=O)N/N=C/c1ccc2nccnc2c1 was read as CHX counter inactive, Pf growth 96h inconclusive, Marburg entry inh inconclusive, Shiga inhibitor inactive and Lassa entry inh inactive.
`COc1ccc(CCn2c(C)cc3c(c2=O)C(c2ccc4c(c2)OCO4)C(C#N)=C(N)O3)cc1OC` (stereo not given) gave CHX counter inactive, Pf growth 48h 8.3µM, Marburg entry inh inactive, Shiga inhibitor inactive and Lassa entry inh inconclusive.
CCN(CC)C(=S)Nc1ccc(OC)cc1 was read as CHX counter inactive, Pf growth 48h inactive, Pf growth 96h inactive, Marburg entry inh inactive, Shiga inhibitor inactive and Lassa entry inh inactive.
For COCC(=O)NC(C)c1nc2ccccc2[nH]1 (stereo not given) the results were CHX counter inactive, Pf growth 48h inactive, Pf growth 96h inactive, Marburg entry inh inactive, Shiga inhibitor inactive and Lassa entry inh inactive.
COCCN(C(=O)C1CC(=O)N(Cc2ccccc2)C1)c1nc(-c2ccc([N+](=O)[O-])cc2)cs1 (stereo not given) was read as Pf growth 48h 13.1µM and Pf growth 96h inconclusive.
`O=C(Nc1ccccc1N1CCOCC1)c1cnccn1` gave CHX counter inactive, Pf growth 48h inconclusive, Pf growth 96h inactive, Marburg entry inh inactive and Shiga inhibitor inactive.
For Cc1nc(SCC(=O)c2cc3ccccc3oc2=O)c(C#N)c(-c2ccccc2)c1C(=O)Nc1ccccc1 the results were CHX counter inactive, Pf growth 48h inactive, Pf growth 96h inactive, Marburg entry inh inconclusive, Shiga inhibitor inactive and Lassa entry inh inactive.
`CC(=O)CCc1oc2ccc(C)cc2c1-c1ccccc1` gave CHX counter inactive, Pf growth 48h inactive, Pf growth 96h inactive, Marburg entry inh inactive, Shiga inhibitor inactive and Lassa entry inh 3.98µM.
For Nc1cc(=O)[nH]c(SCc2csc(-c3ccccc3)n2)n1 the results were CHX counter inactive, Pf growth 48h inactive, Pf growth 96h inactive, Marburg entry inh inconclusive, Shiga inhibitor inactive and Lassa entry inh inconclusive.
`CCCCCc1nc2ccccc2c(=O)n1N` gave CHX counter 22, Pf growth 48h inactive, Pf growth 96h inconclusive, Marburg entry inh inactive, Shiga inhibitor inactive and Lassa entry inh inactive.
For O=C(N/N=C/c1ccsc1)c1cc(-c2cccs2)nc2ccccc12 the results were CHX counter inactive, Pf growth 48h inactive, Pf growth 96h inactive, Marburg entry inh inconclusive, Shiga inhibitor inactive and Lassa entry inh inactive.
For Cc1ccc(NC(=O)CCN2CCN(C/C=C/c3ccccc3)CC2)cc1C the results were CHX counter inactive, Pf growth 48h 6.57µM, Pf growth 96h inactive, Marburg entry inh inconclusive, Shiga inhibitor inactive and Lassa entry inh inactive.
COC(=O)Cc1nc(NC(=O)c2cccs2)sc1C was read as CHX counter 35.4, Pf growth 48h inactive, Pf growth 96h inactive, Marburg entry inh inactive, Shiga inhibitor 54.4 and Lassa entry inh inactive.
For N#CC1=C(N)OC2=C(C(=O)CCC2)C12CCC1(CC2)OCCO1 the results were CHX counter inactive, Pf growth 48h inactive, Pf growth 96h inactive, Marburg entry inh inactive, Shiga inhibitor inactive and Lassa entry inh inactive.
